PubChem BioAssay (NCI)
About 79,000 compounds went through this panel and 15% of them were active in at least one assay; those are over-represented in the sample as a whole. The source made the active and inactive calls. No stated cut-off is given here; in the data, active means growth inhibition above about 70%; inactive means the rest.

Assays:
[1] = NCI Yeast Anticancer Drug Screen. Data for the rad52 strain (AID 147);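 further: 0% = growth of vehicle-treated control cultures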; details: S. cerevisiae rad52 mutant growth inhibition, stronger effect = higher value
How it was run: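 Vehicle-treated cultures served as the reference for growth inhibition of compound-exposed yeast bearing a DNA repair mutation.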

[2] = NCI Yeast Anticancer Drug Screen. Data for the wt1 strain (AID 149);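 further: 0% = growth of vehicle-treated wt1 cultures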; details: S. cerevisiae wt1 strain (SPY 50644) growth inhibition, stronger effect = higher value
How it was run: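 Measured: growth of wt1 yeast under compound versus vehicle treatment, reported as inhibition.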

[3] = NCI Yeast Anticancer Drug Screen. Data for the rad50EPP+ strain (AID 151);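 further: 0% = growth of vehicle-treated control cultures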; details: S. cerevisiae rad50 mutant strain, stronger effect = higher value
How it was run: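 In this screen, rad50EPP+ yeast were exposed to compounds. Growth inhibition was scored against vehicle-treated controls.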

[4] = NCI Yeast Anticancer Drug Screen. Data for the mgt1 strain (AID 153); details: S. cerevisiae mgt1 mutant growth inhibition, stronger effect = higher value
How it was run: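 mgt1 strain exposed; growth vs vehicle control recorded as inhibition.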

[5] = NCI Yeast Anticancer Drug Screen. Data for the rad50 strain (AID 155);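 further: 0% = growth of vehicle-only cultures of the same strain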; details: S. cerevisiae rad50 strain growth inhibition, stronger effect = higher value
How it was run: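 Growth of the mutant yeast was measured after compound exposure and referenced to vehicle-treated cultures.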

[6] = NCI Yeast Anticancer Drug Screen. Data for the mec2-1 strain (AID 157); details: S. cerevisiae mec2-1 strain, stronger effect = higher value
How it was run: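 Vehicle-treated cultures served as reference for growth inhibition of compound-exposed mec2-1 yeast.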

[7] = NCI Yeast Anticancer Drug Screen. Data for the rad14 strain (AID 159);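 further: 0% = growth of vehicle-treated control cultures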; details: S. cerevisiae rad14 strain growth inhibition, stronger effect = higher value
How it was run: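 Here, inhibition of yeast growth was measured after compound exposure, using a strain with a genetic defect in DNA damage repair and vehicle-treated cultures as the reference.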

[8] = NCI Yeast Anticancer Drug Screen. Data for the sgs1 mgt1 strain (AID 161);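 further: 0% = growth of cultures given vehicle only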; details: S. cerevisiae sgs1 mgt1 strain, stronger effect = higher value
How it was run: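 Mutant yeast exposed to compound; growth scored against vehicle-only wells.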

[9] = NCI Yeast Anticancer Drug Screen. Data for the CLN2oe strain (AID 163);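 further: 0% = growth of vehicle-only control cultures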; details: S. cerevisiae CLN2oe strain, stronger effect = higher value
How it was run: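 Inhibition relative to vehicle-treated yeast is reported. Cells: strain with genetic alteration in cell-cycle control, grown with compound.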

[10] = NCI Yeast Anticancer Drug Screen. Data for the cln2 rad14 strain (AID 165);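 further: 0% = growth equal to vehicle treated cultures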; details: S. cerevisiae cln2 rad14 strain, stronger effect = higher value
How it was run: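 Each compound was tested on cln2 rad14 yeast. Inhibition of growth was calculated against vehicle-exposed controls.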

[11] = NCI Yeast Anticancer Drug Screen. Data for the bub3 strain (AID 167); details: S. cerevisiae bub3 mutant strain, stronger effect = higher value
How it was run: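 Whole-cell yeast assay. The mutant strain was incubated with compounds, and growth inhibition was determined by comparison with vehicle-treated cells.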

[12] = NCI Yeast Anticancer Drug Screen. Data for the wt2 strain (AID 169);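 further: 0% = growth of vehicle-treated yeast cultures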; details: S. cerevisiae wt2 strain growth inhibition, stronger effect = higher value
How it was run: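 Inhibition of yeast growth was determined after compound treatment, normalised to controls receiving only vehicle.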

[13] = NCI Yeast Anticancer Drug Screen. Data for the mlh1 strain (AID 171);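 further: 0% = growth of vehicle-treated control cultures of the same strain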; details: S. cerevisiae mlh1 strain growth inhibition, stronger effect = higher value
How it was run: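 Vehicle-normalised growth inhibition of a repair- or checkpoint-altered yeast strain following compound treatment.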

[14] = NCI Yeast Anticancer Drug Screen. Data for the sgs1 strain (AID 173);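 further: 0% = growth of vehicle-only control cultures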; details: S. cerevisiae sgs1 mutant, stronger effect = higher value
How it was run: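 Screen format: yeast with repair or checkpoint alterations, compound exposure, growth read relative to vehicle.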

[15] = NCI Yeast Anticancer Drug Screen. Data for the mlh1 rad18 strain (AID 175); details: S. cerevisiae mlh1 rad18 strain growth inhibition, stronger effect = higher value
How it was run: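 Vehicle-treated cultures served as the reference for growth inhibition in a yeast strain carrying DNA damage repair alterations exposed to each compound.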

[16] = NCI Yeast Anticancer Drug Screen. Data for the rad18 strain (AID 177); details: S. cerevisiae rad18 mutant growth inhibition, stronger effect = higher value
How it was run: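 Test articles were incubated with altered yeast defective in DNA damage repair. Results are given as inhibition of growth versus vehicle.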

[17] = at 5.0 µM (retest, dose inferred, filed as 0.5)
[18] = at 50.0 µM (retest, dose inferred, filed as 5.0)

Measured: growth inhibition

O=C(O)CNc1ccc(Cl)c(Cl)c1
active: [1]; at 33.0 µM 77% | [1]; at 100.0 µM 98% | [2]; at 100.0 µM 98% | [4]; at 100.0 µM 99% | [5]; at 33.0 µM 75% | [5]; at 50.0 µM 78.2% | [5]; at 100.0 µM 98% | [6]; at 100.0 µM 99% | [7]; at 100.0 µM 98% | [9]; at 100.0 µM 98% | [10]; at 50.0 µM 84.2% | [11]; at 50.0 µM 87.3% | [11]; at 100.0 µM 98% | [12]; at 33.0 µM 78% | [12]; at 100.0 µM 99% | [13]; at 33.0 µM 71% | [13]; at 100.0 µM 99% | [14]; at 33.0 µM 74% | [14]; at 100.0 µM 98% | [15]; [18] 76% | [15]; at 50.0 µM 89.2%
inactive: [1]; at 1.2 µM -2% | [1]; at 3.7 µM 0% | [1]; at 11.0 µM 14% | [2]; at 1.2 µM -3% | [2]; at 3.7 µM -6% | [2]; at 11.0 µM -6% | [2]; at 33.0 µM 25% | [3]; at 1.2 µM -2% | [3]; at 3.7 µM 1% | [3]; at 11.0 µM 6% | [3]; at 33.0 µM 22% | [3]; at 100.0 µM 43% | [4]; at 1.2 µM -2% | [4]; at 3.7 µM -4% | [4]; at 11.0 µM -6% | [4]; at 33.0 µM 32% | [5]; at 1.2 µM -2% | [5]; at 3.7 µM 6% | [5]; [17] -7% | [5]; at 11.0 µM 13% | [5]; [18] 18% | [6]; at 1.2 µM -10% | [6]; at 3.7 µM -1% | [6]; [17] -7% | [6]; at 11.0 µM -8% | [6]; at 33.0 µM 38% | [6]; [18] 30% | [6]; at 50.0 µM 57.2% | [7]; at 1.2 µM -6% | [7]; at 3.7 µM -7% | [7]; at 11.0 µM -7% | [7]; at 33.0 µM 48% | [8]; [17] -6% | [8]; [18] 22% | [8]; at 50.0 µM 38.4% | [9]; at 1.2 µM -4% | [9]; at 3.7 µM -1% | [9]; at 11.0 µM 0% | [9]; at 33.0 µM 58% | [10]; [17] 10% | [10]; [18] 1% | [11]; at 1.2 µM -9% | [11]; at 3.7 µM -12% | [11]; [17] -8% | [11]; at 11.0 µM 5% | [11]; at 33.0 µM 67% | [11]; [18] 17% | [12]; at 1.2 µM -5% | [12]; at 3.7 µM -5% | [12]; at 11.0 µM -6% | [13]; at 1.2 µM -2% | [13]; at 3.7 µM 1% | [13]; at 11.0 µM 2% | [14]; at 1.2 µM -3% | [14]; at 3.7 µM -5% | [14]; at 11.0 µM 4% | [15]; [17] -16%

Cc1ccc(N)c(S)c1
active: [1]; at 33.0 µM 88% | [1]; at 100.0 µM 97% | [2]; at 33.0 µM 75% | [2]; at 100.0 µM 99% | [3]; at 11.0 µM 76% | [3]; at 33.0 µM 95% | [3]; at 100.0 µM 91% | [4]; at 33.0 µM 98% | [4]; at 100.0 µM 99% | [5]; at 33.0 µM 91% | [5]; [18] 77% | [5]; at 100.0 µM 94% | [6]; at 33.0 µM 96% | [6]; [18] 75% | [6]; at 100.0 µM 98% | [7]; at 100.0 µM 96% | [8]; at 50.0 µM 80.3% | [9]; at 33.0 µM 93% | [9]; at 100.0 µM 99% | [11]; at 33.0 µM 98% | [11]; [18] 92% | [11]; at 50.0 µM 81.5% | [11]; at 100.0 µM 98% | [12]; at 33.0 µM 93% | [12]; at 100.0 µM 99% | [13]; at 33.0 µM 98% | [13]; at 100.0 µM 97% | [14]; at 33.0 µM 98% | [14]; at 100.0 µM 98% | [15]; [18] 95% | [15]; at 50.0 µM 92.2% | [16]; at 100.0 µM 90%
inactive: [1]; at 1.2 µM -56% | [1]; at 3.7 µM -52% | [1]; at 11.0 µM -12% | [2]; at 1.2 µM -23% | [2]; at 3.7 µM -29% | [2]; at 11.0 µM -19% | [3]; at 1.2 µM -49% | [3]; at 3.7 µM -39% | [4]; at 1.2 µM -11% | [4]; at 3.7 µM -13% | [4]; at 11.0 µM 15% | [5]; at 1.2 µM -34% | [5]; at 3.7 µM -27% | [5]; [17] 1% | [5]; at 11.0 µM -4% | [5]; at 50.0 µM 10.4% | [6]; at 1.2 µM -24% | [6]; at 3.7 µM -15% | [6]; [17] -19% | [6]; at 11.0 µM -9% | [6]; at 50.0 µM 36.3% | [7]; at 1.2 µM -43% | [7]; at 3.7 µM -36% | [7]; at 11.0 µM -22% | [7]; at 33.0 µM 55% | [8]; [17] -1% | [8]; [18] 36% | [9]; at 1.2 µM -15% | [9]; at 3.7 µM -3% | [9]; at 11.0 µM 13% | [10]; [17] 35% | [10]; [18] 63% | [10]; at 50.0 µM -1.5% | [11]; at 1.2 µM -35% | [11]; at 3.7 µM -11% | [11]; [17] 15% | [11]; at 11.0 µM 48% | [12]; at 1.2 µM -48% | [12]; at 3.7 µM -25% | [12]; at 11.0 µM -4% | [13]; at 1.2 µM -19% | [13]; at 3.7 µM -3% | [13]; at 11.0 µM 26% | [14]; at 1.2 µM -29% | [14]; at 3.7 µM -34% | [14]; at 11.0 µM 14% | [15]; [17] 20% | [16]; at 1.2 µM -48% | [16]; at 3.7 µM -37% | [16]; at 11.0 µM -22% | [16]; at 33.0 µM 42%
